Source: PubChem BioAssay
MEKK2 mut-MEK5: signal of MEK5 binding to mutant human MEKK2 PB1 domain. bead flow cytometry, Alexa488-MEK5 binding to MEKK2 mutant. percent response, % at 10 µM. 290,000 compounds, 0.35% hits; in the data active means percent response above about 24%, passing the limit was not always enough
MEKK3 PB1 HTS: modulators (inhibitors or enhancers) of MEK5 binding to human MEKK3 PB1 domain; 290,000 compounds, 1.4% hits; bead-based flow cytometry, Alexa488-MEK5 binding to MEKK3; actives lie on both sides; 0 = blocked by unlabeled MEK5, 100 = vehicle; Q99759; binding response (% of control), % at 10 µM;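 active means binding response more than 3 SD above or below the average of its plate-row segment, actives on both sides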;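 further: Alexa488 bead fluorescence after subtracting the streptavidin-only scavenger bead signal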
Target sequence (Q99759 whole entry, looked up, the tested form may be a part): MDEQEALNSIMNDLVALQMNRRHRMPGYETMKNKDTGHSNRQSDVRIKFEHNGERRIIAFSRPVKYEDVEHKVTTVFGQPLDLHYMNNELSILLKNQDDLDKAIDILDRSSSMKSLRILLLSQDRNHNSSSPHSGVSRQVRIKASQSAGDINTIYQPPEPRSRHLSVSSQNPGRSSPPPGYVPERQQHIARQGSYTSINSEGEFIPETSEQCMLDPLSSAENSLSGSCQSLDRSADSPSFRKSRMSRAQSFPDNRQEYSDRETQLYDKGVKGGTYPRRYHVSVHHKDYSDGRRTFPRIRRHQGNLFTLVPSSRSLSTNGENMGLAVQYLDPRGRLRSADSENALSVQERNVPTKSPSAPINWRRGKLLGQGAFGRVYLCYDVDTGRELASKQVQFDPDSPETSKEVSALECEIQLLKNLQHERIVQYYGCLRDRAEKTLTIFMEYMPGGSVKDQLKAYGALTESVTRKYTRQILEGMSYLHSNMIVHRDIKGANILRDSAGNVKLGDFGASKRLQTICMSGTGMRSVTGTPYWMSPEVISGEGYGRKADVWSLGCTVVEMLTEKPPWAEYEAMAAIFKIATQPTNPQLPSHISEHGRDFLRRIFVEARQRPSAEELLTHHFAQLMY
CRFBP-R2 agonist: CRF-BP/CRF-R2 complex agonism. activation, % at 13.2 µM. HEK293 CRF-R2/CRF-BP, calcium dye fluorescence (FLIPR); percent of saturating CRF peptide response. AID 588473. 350,000 compounds, 0.46% hits;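 active means activation of at least 50%, plus an integration ratio under a set limit after plate pattern correction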
MEKK2 WT-MEK5: raises or lowers MEK5 binding to wildtype human MEKK2 PB1 domain; binding response (% of control), % at 10 µM; bead flow cytometry, Alexa488-MEK5 binding to MEKK2 WT; actives lie on both sides; Q9Y2U5; 290,000 compounds, 1.1% hits; in the data active means binding response below about 67% or above about 130%
ABCB6 inh 2: human ABCB6 transporter inhibition | Q9NP58 | K562-ABCB6 porphyrin accumulation, flow cytometry, 1 h; active compounds read low | fluorescence ratio to DMSO, % at 10 µM | 360,000 compounds, 0.19% hits | AID 602162;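 active means fluorescence ratio to DMSO below 75%, the collection mean minus 3 SD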;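 further: signal is porphyrin accumulated inside mitochondria; lower ratio means ABCB6 inhibition with less porphyrin fluorescence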
CRFR2-BP antag: antagonists of CRF-binding protein/CRF-R2 receptor complex. HEK293 CRF-R2/CRF-BP, CRF-induced calcium fluorescence. inhibition, % at 11.8 µM. 350,000 compounds, 0.59% hits. AID 588475;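 active means inhibition of the ligand-induced calcium signal above about 50% at the single tested concentration, limit read from the data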
A number is an active result; - = inactive; ? = inconclusive; . = no result given; [ ] = another dose, or the depositor's remark. Sampled rows, rich in hits. Any-hit rate of the full collection: about 2.9%.

SMILES | MEKK2 mut-MEK5 | MEKK3 PB1 HTS | CRFBP-R2 agonist | MEKK2 WT-MEK5 | ABCB6 inh 2 | CRFR2-BP antag
COc1ccc(/C=C/C(=O)NCc2cn(C)nc2C)cc1COc1ccc(Cl)cc1Br | - | - | - | - | - | 92
COc1ccc(CN(CCC(c2ccccc2)c2ccc(OC(C)C)cc2)C(=O)CCl)cc1OC (stereo not drawn) | - | - | - | - | - | 53.3
CC#CCCC(=O)N1C=Cc2ccccc2C1C#N (stereo not drawn) | - | - | - | - | - | 55.6
CCc1nc(NCC(C)C)c(C#N)c2c1COC(C)(C)C2 | - | - | - | - | - | -
CCN(CC)CCOC(=O)C(Cc1ccco1)Cc1cccc2ccccc12 (stereo not drawn) | . | . | - | . | - | 52
O=C(Nn1c(O)c(C=C2N=c3ccccc3=N2)sc1=S)c1ccc(Cl)cc1 | . | . | - | . | - | -
COc1ccc(NC(=O)CN(C)C(=O)C(Sc2ccccc2)c2ccccc2)cc1 (stereo not drawn) | . | . | - | . | - | -
CN(C(=O)c1cccc(NC(=O)Cc2ccc(NC(=O)C3CCCN(C(=O)C4CC4)C3)cc2)c1)C1CCCC1 (stereo not drawn) | . | . | - | . | - | -
O=C1/C(=C/c2ccc(O)c([N+](=O)[O-])c2)SC(=S)N1Cc1ccccc1 | - | - | - | - | - | 108
N#C/C(=C/c1cn(-c2ccccc2)nc1-c1cccc(OCc2ccc(F)cc2)c1)C(=O)NCCCn1ccnc1 | - | 172 | - | - | - | -
CCOc1ccccc1/C=C(/NC(=O)c1ccccc1)C(=O)NC(C)c1ccccc1 (stereo not drawn) | - | - | - | - | - | 113.4
COc1ccccc1S(=O)(=O)Cc1ccc(C(=O)NCCCN2CCN(c3ccc(F)cc3)CC2)o1 | - | - | - | 140 | - | -
N#CCc1nc(C(c2ccccc2)c2ccccc2)no1 | - | - | - | - | - | -
CC(/C=C/c1ccccc1)=N\NC(=O)c1ccc2c(c1)OCCO2 | - | - | - | - | - | -
Cc1ccc(S(=O)(=O)N2CCC(=O)N(C(COCc3ccc(C(F)(F)F)cc3)Cc3ccccc3)CC2)cc1 (stereo not drawn) | - | - | 62 | - | - | -
Cc1ccc(SCC(=O)Nc2cc([N+](=O)[O-])ccc2O)cc1 | - | - | 80 | - | - | 92
Cc1ccc(S(=O)(=O)N2CCC(=O)N(C(COCc3cccc(C)c3)Cc3ccccc3)CC2)cc1 (stereo not drawn) | - | - | - | ? | - | -
C=CC(=O)Oc1ccc(N2Cc3ccccc3C2=O)cc1 | . | . | - | . | - | 97
CCOc1ncccc1C(=O)OCC(=O)Nc1cccc(S(N)(=O)=O)c1 | - | - | - | - | - | -
N#C/C(=C(/O)COC(=O)COc1cccc(Br)c1)c1nc2ccccc2[nH]1 | - | - | - | - | - | 100
C=CCn1c(-c2ccc(Cl)cc2)c[nH]c1=S | - | - | - | - | - | -
O=C(O)c1cc(Cl)c(Cl)cc1C(=O)N(Cc1ccccc1)Cc1ccccc1 | - | - | - | - | - | -
CC(C(=O)Nc1ccc2c(c1)OCCO2)c1ccc([N+](=O)[O-])cc1 (stereo not drawn) | - | - | 110 | - | - | -
O=C(Cc1coc2ccc3ccccc3c12)NCc1ccccc1 | - | - | - | - | - | -
O=C(COC(=O)c1nc(Cl)ccc1Cl)NCc1cccs1 | . | . | - | . | - | -
SMILES | MEKK2 mut-MEK5 | MEKK3 PB1 HTS | CRFBP-R2 agonist | MEKK2 WT-MEK5 | ABCB6 inh 2 | CRFR2-BP antag
Cc1ccc(S(=O)(=O)N2CCCCC2c2cccnc2)c(C)c1C (stereo not drawn) | - | - | - | - | - | -
COc1cc(/C=C/C(=O)c2ccc3c(c2)OCO3)cc(Cl)c1O | - | - | 135 | - | - | -
O=C(CCC(=O)N(CC(=O)NC1CCCCC1)Cc1cccs1)Nc1ccccn1 | - | - | - | - | - | -
COc1ccccc1S(=O)(=O)Cc1ccc(C(=O)NCc2ccccc2)o1 | - | - | - | - | - | 55
N#CCSc1nc2sccc2c(=O)n1-c1ccccc1 | - | - | - | - | - | 74
Cc1ccc(SC[C@H](CC(C)C)N2CCN(C)CCC2=O)cc1 | - | - | - | - | - | -
Cc1cccc(CSc2ccc3nnc(-c4cccs4)n3n2)c1 | - | - | - | - | - | 63
CCOc1ccc(CN2CCN(C(=O)c3cccc4ccccc34)CC2)cc1 | - | - | - | - | - | -
O=C1/C(=C/c2cccs2)Cc2ccccc21 | - | - | - | - | - | -
CCCCCN(C(=O)CCC(=O)OCC(=O)N(C)Cc1ccccc1C)c1c(N)n(CCCC)c(=O)[nH]c1=O | . | . | - | . | - | -
CC(C)(CNC(=O)c1ccc(NS(=O)(=O)c2ccc(Br)cc2)cc1)N1CCOCC1 | . | . | - | . | - | -
O=C(Nc1ccccc1C(=O)NCCCN1CCOCC1)c1ccc(Cl)cc1 | - | - | - | - | - | -
C=CCOc1ccc(/C=C2\SC(=S)N(C(C(=O)O)c3ccccc3)C2=O)cc1 (stereo not drawn) | - | - | - | - | - | 55
CCOc1ccc(N(CC(=O)Nc2ccc(C)c(C)c2)S(=O)(=O)c2c(C)noc2C)cc1 | - | - | - | 134 | - | -
COC(=O)NNC(=O)/C=C/c1ccccc1 | - | - | - | - | - | -
COc1ccc(C2=NN(C(=O)c3ccco3)C(c3cccs3)C2)cc1OC (stereo not drawn) | . | . | - | . | - | -
Cc1ccc(NC(=O)CCn2cc(C(F)(F)F)ccc2=O)cc1 | - | - | - | - | - | 122
COc1ccc(C2CC(c3cccs3)=NN2C(=O)c2ccccc2)cc1OC (stereo not drawn) | - | - | - | - | - | 51.9
CCOC(=O)C1=C(COC(=O)c2ccc3ccccc3c2O)NC(=O)NC1C (stereo not drawn) | . | . | 53 | . | - | -
COC(=O)/C=c1/s/c(=C(/C#N)C(=O)N2CCCCC2)n(-c2ccccc2)c1=O | - | - | - | - | - | -
O=C(COc1ccc(Cl)cc1Cl)N1CCNC1=O | . | . | - | . | - | -
O=C(CSc1ccc2nnc(-c3cccnc3)n2n1)Nc1ccccc1F | . | . | - | . | - | -
COc1cc(NS(=O)(=O)c2ccc(N/C=C(\C#N)c3nc4cc(Cl)ccc4o3)cc2)nc(OC)n1 | - | - | - | - | 55 | -
COc1cccc2sc(N(CCCN(C)C)C(=O)c3ccc(S(=O)(=O)N4CCc5ccccc5C4)cc3)nc12 | 38.0 | - | - | 192.0 | - | -
S=C(NCCc1ccccc1)NCCc1ccccc1 | - | - | - | - | - | -
CN(Cc1ccc([N+](=O)[O-])cc1)c1ccccc1 | . | . | - | . | - | 55
